aSyn 5UTR act: Activators via SNCA 5'UTR binding, MLPCN; alpha-synuclein 5'UTR reporter, activators screen; activity score, % (tested at 7.5 µM), hits read low; 300,000 tested, 7.1% active; in the data active means activity score below about -60%
Of the large screens only hits and unclear results are named; the others gave an inactive call. These entries were drawn from the full list.

c1ccc(COc2ccc3nocc3c2)cc1	aSyn 5UTR act -104
COc1ccc2nc(NC(=O)c3ccc(F)cc3)sc2c1	aSyn 5UTR act -155.6
Cc1cc(C)cc(NC(=O)N2CCc3ccccc3C2)c1	aSyn 5UTR act -111
c1ccc(Cc2cc(-c3ccccc3)on2)cc1	aSyn 5UTR act -130
COc1ccc(Cc2nc3ccc(C(=O)NCCCSC)cc3o2)cc1OC	aSyn 5UTR act -99
CC(=O)Nc1ccc2nc(-c3ccccn3)[nH]c2c1	aSyn 5UTR act -158
CN(C)S(=O)(=O)c1ccc2nc(NC(=O)c3cccs3)sc2c1	aSyn 5UTR act -107.6
N=c1c2ccccc2nnn1-c1ccc(C(F)(F)F)cc1	aSyn 5UTR act -147
CC(C)(O)C#Cc1ccc(C(=O)NCc2ccccc2F)cc1	aSyn 5UTR act -66
Cc1nc2cc(-c3ccc(Br)cc3)[nH]n2c(=O)c1Cl	aSyn 5UTR act -74
O=C(/C=C/c1ccc(-c2cccc([N+](=O)[O-])c2)o1)N1CCOCC1	aSyn 5UTR act -110
CC1=NN(c2cccc(C(=O)O)c2)C(=O)/C1=C\C=C/c1ccccc1	aSyn 5UTR act -64
NC(=O)c1cc2c3ccccc3ccn2c1-c1ccccc1	none
CN(C)c1ccc(/C=N/NC(=O)c2ccnn2C)cc1	aSyn 5UTR act -110
C/C(=N\NC(=O)CC(C)C)c1ccc(N2CCCCC2)cc1	aSyn 5UTR act -62
CSc1nnc2c(n1)[nH]c1c(C)cccc12	aSyn 5UTR act -106.7
Cc1ccc(/C(C#N)=C\c2ccc(N3CCOCC3)o2)cc1	aSyn 5UTR act -313
Oc1ccc(Br)cc1/C=N/n1cnc2ccccc21	aSyn 5UTR act -262
COc1ccccc1NC(=O)CSc1ccc(-c2ccc(-n3cccn3)cc2)nn1	aSyn 5UTR act -113
N#Cc1nc(-c2ccccc2Cl)oc1N1CCCCC1	aSyn 5UTR act -69
COc1ccc(N(CC(=O)Nc2cc(Cl)ccc2OC)S(=O)(=O)c2c(C)noc2C)cc1	none
COc1ccc(C(=O)NCCC2=CCCCC2)cc1OC	aSyn 5UTR act -81
C[C@H]1COC2=C1C(=O)C(=O)c1c2ccc2c1CCCC2(C)C	none
Cn1c(=O)c2nc(-c3ccccc3)oc2c2ccccc21	aSyn 5UTR act -69
Cc1ccc(F)cc1NC(=O)c1sc2ncn(CC(=O)N3CCN(c4ccccn4)CC3)c(=O)c2c1C	aSyn 5UTR act -89
CC(=O)Nc1cccc(NC(=O)COc2ccccc2C)c1	aSyn 5UTR act -77
COc1ccc(NC(=O)/C=C/c2cccc(F)c2)cn1	aSyn 5UTR act -196.1
O=C(OCc1nc2ccccc2s1)c1ccccc1O	aSyn 5UTR act -137
CCOc1ccc(-n2c(SCc3ccc([N+](=O)[O-])cc3)nnc2-c2ccccc2)cc1	none
O=C(O)c1ccccc1CSc1nc2ccccc2o1	aSyn 5UTR act -114.0
S=c1[nH]nc(COc2ccccc2)n1/N=C/C(Cl)=C/c1ccccc1	aSyn 5UTR act -129
CN(C)c1ccc(Nc2ccc([N+](=O)[O-])cn2)cc1	aSyn 5UTR act -162
CC(=O)c1ccc(NC(=O)c2sc3nc(C)c(C)c(C)c3c2N)cc1	aSyn 5UTR act -232.9
N/C(=N\OC(=O)c1ccco1)c1cccc(Br)c1	aSyn 5UTR act -249
O=C(CCS(=O)(=O)c1ccccc1)N(CCCN1CCOCC1)c1nc2ccccc2s1	aSyn 5UTR act -106
COc1ccc(NC(=S)Nc2cc(C)[nH]n2)cc1Cl	aSyn 5UTR act -124.6
O=C(Nc1ccc([N+](=O)[O-])cc1)c1ccc(Cn2cc([N+](=O)[O-])cn2)cc1	none
Cc1sc(=NC(=O)c2ccco2)n(C)c1-c1ccc(F)cc1	aSyn 5UTR act -113
Cc1ccc2nc(/C(C#N)=C\c3ccc(N4CCOCC4)o3)[nH]c2c1	aSyn 5UTR act -231
CCOC(=O)/C(C#N)=C1/C=CN(c2ccccc2)C=N1	aSyn 5UTR act -79
Cc1cc(N2CCCC2)nc(-c2ccccc2O)n1	aSyn 5UTR act -62
CCS(=O)(=O)n1nc(-c2ccc(Cl)cc2)nc1SCc1ccccc1	aSyn 5UTR act -110
O=C(NN=C1CCCC1)c1ccn[nH]1	aSyn 5UTR act -77
CCn1nnnc1SCC(=O)Nc1ccc2c(c1)OCCO2	aSyn 5UTR act -118
Cc1ccc(C2CN=NC23CCc2ccccc2C3=O)cc1 (configuration not stated)	aSyn 5UTR act -80
Nc1c(C(=O)Nc2ccccc2)sc2ncc([N+](=O)[O-])cc12	aSyn 5UTR act -63.2
CCC(=O)Nc1cccc(C(=O)OCC(=O)c2ccccc2Cl)c1	aSyn 5UTR act -171
O=C(Nc1ccccc1)c1nnn(Cc2ccccc2)c1NC(=O)C(F)(F)F	aSyn 5UTR act -71.6
COc1ccc(-c2nc3n(c2C)CCC3)cc1	aSyn 5UTR act -63
CC(C)(C)NC(=O)Nc1ccc(Br)cc1	aSyn 5UTR act -138
CCOc1ccc(NC(=O)c2nccnc2CO)cc1	aSyn 5UTR act -120.1
O=C(CCCCCN1C(=O)c2cccc3cccc(c23)C1=O)NCc1cccnc1	none
CN(C)c1ccc(/C=N/NC(=O)c2ccn(C)n2)cc1	aSyn 5UTR act -115
CN1CCN(/C=N/c2sc3c(c2C#N)CCCCC3)CC1	aSyn 5UTR act -147
CCOC(=O)N1CCN(C(=O)CSCC(=O)Nc2nc(-c3ccc(OC)cc3)cs2)CC1	aSyn 5UTR act -96.8
CC(C)Cn1c(=O)c(C(=O)Nc2ccncc2)c(O)c2ccccc21	none
Cc1ccc(-c2nc(N/N=C/c3cccc([N+](=O)[O-])c3)c3ccccc3n2)cc1	aSyn 5UTR act -153
Cc1ccc(C(=O)Nc2nc3ccccc3c(=O)s2)cc1	aSyn 5UTR act -189.9
O=C(CSCC(=O)N1CCCCC1)Nc1nc(-c2ccc(Cl)s2)cs1	aSyn 5UTR act -118
O=C(Nc1ccc2nc3ccccc3nc2c1)c1ccccc1	aSyn 5UTR act -96.6
c1ccc(-c2ccc3c(c2)NCCN3)cc1	aSyn 5UTR act -113
O=C(Nc1cccc(Cl)c1N1CCCC1)c1cc2ccccc2o1	aSyn 5UTR act -74
CCC(=O)N1CCN(c2ccc(NC(=O)c3ccco3)cc2)CC1	aSyn 5UTR act -94
O=C(/C(=C\c1ccccc1)c1nc2ccccc2[nH]1)c1ccc(Cl)cc1	aSyn 5UTR act -228
CCOc1ccc(-c2nnc(N(CC)C(=O)C3CCC3)s2)cc1	aSyn 5UTR act -102
Cc1ccc(O)c(-c2cc3ccccc3[nH]2)c1	aSyn 5UTR act -131
Cc1cccc(N2C(=O)c3cccc4c(N5CCCCC5)c([N+](=O)[O-])cc(c34)C2=O)c1C	none
Cc1ccc(NC(=O)Nc2ccccc2)nc1	aSyn 5UTR act -119
Cc1ccc(/C=N/N2C(=O)c3ccccc3NC2c2ccc(C)cc2)cc1 (configuration not stated)	aSyn 5UTR act -84
Clc1ccc(-c2cc(CSc3ccccc3)on2)cc1	aSyn 5UTR act -181
CC/C(=N\NC(=O)c1c[nH]c2ccccc12)c1cccs1	aSyn 5UTR act -122
O=C(NC(=O)c1ccccc1)Nc1ccccn1	none
CCCCOc1ccc(-c2nnn(CC(=O)NCc3ccco3)n2)cc1	aSyn 5UTR act -165
CN(Cc1ccccc1)C(=O)C(C(=O)c1ccc(F)cc1)n1cc(Cl)ccc1=O (configuration not stated)	aSyn 5UTR act -67
O=C(Nc1cccc(-c2nc3ccccc3s2)c1)C1=COCCO1	aSyn 5UTR act -82
Cc1cccc(C(=O)N2CCc3cc(-c4csc(NC(=O)CN5CCCC5)n4)ccc32)c1	aSyn 5UTR act -74.1

Bioassay records deposited in PubChem by Broad Institute.
